Test results: PubChem BioAssay AID488920 (Sanford-Burnham Center for Chemical Genomics, 2010)
Calls of active or inactive are those of the source. No stated cut-off is given here; in the data, active means IC50 below about 3 µM; inactive means the rest.

Experiment: luminescence signal interference by compounds, dose response, artefact control for SENP inhibitor project, biochemical (AID 488920)
Details: luminescence interference counterscreen, spectral interferers

| SMILES | IC50 |
| --- | --- |
| O=c1oc2c(O)cccc2cc1-c1nc2ccccc2[nH]1 | 0.606 µM (active) |
| COc1cc([N+](=O)[O-])ccc1N/C=C/C(=O)c1cccs1 | 0.458 µM (active) |
| Cc1ccc(S(=O)(=O)/N=C2\C=C(Nc3cccc(C(=O)O)c3)C(=O)c3ccccc32)c(C)c1 | > 5 µM (inactive) |
| O=C(O)c1ccc(NC2=C/C(=N/S(=O)(=O)c3ccccc3)c3ccccc3C2=O)cc1 | > 5 µM (inactive) |
| CCC(C)n1c(NC(=O)c2ccccc2)c(C#N)c2nc3ccccc3nc21 (stereo unspecified) | > 5 µM (inactive) |
| Cc1nc(Nc2ccc(C(=O)O)cc2)sc1-c1ccccc1 | 0.325 µM (active) |
| O=C1c2ccccc2-c2nnc(-c3ccc(F)cc3)cc21 | 1.18 µM (active) |
| CCN(CC)c1ccc(/C=N/NC(=O)c2ccoc2C)c(O)c1 | 2.53 µM (active) |
| Cn1c(-c2ccccc2)cc2onc(-c3ccccc3)c2c1=O | 0.607 µM (active) |
| Cc1cc(C)nc(Nc2nc(-c3ccccc3)cs2)n1 | 0.865 µM (active) |
| COc1cc(C(=O)c2nccc3cc(OC)c(OC)cc23)c([N+](=O)[O-])cc1OC | > 5 µM (inactive) |
| O=C1/C(=C/c2ccc([N+](=O)[O-])cc2)CCc2ccccc21 | 0.884 µM (active) |
| Cc1ccnc(Nc2nc(-c3ccccc3)cs2)c1 | 0.824 µM (active) |
| CCCCn1c(NC(=O)c2ccccc2Cl)c(C#N)c2nc3ccccc3nc21 | > 5 µM (inactive) |
| O=c1[nH]c(Nc2ccccc2)cc2ccccc12 | > 5 µM (inactive) |
| Cc1ccc(C(=O)NNc2cc(N3CCCC3)nc(N3CCCC3)n2)cc1 | > 5 µM (inactive) |
